# According to PubChem BioAssay (Tox21):
# Records with an inconclusive call do not appear. Entries that show only a call come without a potency. Activity calls are given as the source filed them. The call rests on the fitted dose curve; in most records, active means well fitted curve in the direction sought with a large enough effect in the repeat runs; inconclusive means weak or mixed curves; inactive means no such curve, though single readings can be large; an effect the other way counts as inactive or inconclusive.
# Test: qHTS assay to identify small molecule antagonists of the estrogen related receptor signaling pathway with the pleiotropic PPARgamma coactivator (PGC) cell viability counter screen (AID 1224822)
# Conditions: ERR/PGC reporter cell line viability counter screen; series mostly up to 46.1 µM
# Summary of the method: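 Counter screen for cell viability: PGC/ERR cells, 6 h pre-incubation after plating, 17.5 h compound exposure at 37 C, fluorescence from CellTiter-Fluor after 30 min.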
# Potency means the concentration at half of the fitted maximal effect.
row,SMILES,Potency
1,CNC(=O)[C@H]1O[C@@H](n2cnc3c(NCc4cccc(I)c4)ncnc32)[C@H](O)C1O (stereo not given in full),inactive
2,O=C(CCSCc1ccco1)NNC(=O)N1Cc2ccccc2Oc2ccc(Cl)cc21,inactive
3,COc1cccc(OC)c1OCCNCC1COc2ccccc2O1 (stereo not given),inactive
4,C=C[C@H]1CN2CC[C@@H]1C[C@H]2[C@H](O)c1ccnc2ccc(OC)cc12,inactive
5,CCC1(O)CC2CN(CCc3c([nH]c4ccccc34)[C@@](C(=O)OC)(c3cc4c(cc3OC)N(C=O)C3[C@]45CCN4CC=C[C@@](CC)([C@@H](OC(C)=O)[C@]3(O)C(=O)OC)[C@H]45)C2)C1 (stereo not given in full),inactive
6,CSC(=N)N,inactive
7,CCCc1c(-c2ccc(O)cc2)nn(-c2ccc(O)cc2)c1-c1ccc(O)cc1,inactive
8,CC(C)NC[C@H](O)COc1cccc2[nH]ccc12,inactive
9,CCOC(=O)N1CCN(/[N+]([O-])=N/Oc2ccc([N+](=O)[O-])cc2[N+](=O)[O-])CC1,13.9 µM (active)
10,COc1cccc(OC)c1OCCNCC1CSc2ccccc2O1 (stereo not given),inactive
11,NC(N)=NCc1cccc(I)c1,inactive
12,CN1C2CCC1CC(OC(=O)C(CO)c1ccccc1)C2 (stereo not given),inactive
13,C=C[C@H]1CN2CC[C@@H]1C[C@@H]2[C@@H](O)c1ccnc2ccc(OC)cc12,inactive
14,CCCCCCCCCCC(C)(C)C(=O)Nc1c(OC)cc(OC)cc1OC,inactive
15,O=C(Nc1ccc2c(c1)CCN(Cc1ncn[nH]1)C2)c1ccccc1-c1ccc(C(F)(F)F)cc1,inactive

# Test: qHTS assay to identify small molecule agonists of the estrogen related receptor signaling pathway with the pleiotropic PPARgamma coactivator (PGC) (AID 1224823)
# Conditions: ERR/PGC reporter cell line, luciferase agonist mode; series mostly up to 46.1 µM
# Summary of the method: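 Compounds dissolved in DMSO are added by pin tool to PGC/ERR cells that have settled for 6 h, and incubation continues 18 h at 37 C. Reporter output is measured as One-Glo luminescence.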
row,SMILES,Potency
1,O=c1cc(N2CCOCC2)oc2c(-c3ccccc3)cccc12,inactive
2,CC[n+]1c(/C=C/C=C2/N(C)c3ccccc3C2(C)C)sc2ccccc21,inactive
3,O=C(CCCCCN1CCN(c2ccccc2-c2ccccc2)CC1)NC1CCCc2ccccc21 (stereo not given),inactive
4,C[C@]12C=CC(=O)C=C1CC[C@@H]1C2=CC[C@]2(C)[C@@H](C(=O)CN3CCN(c4cc(N5CCCC5)nc(N5CCCC5)n4)CC3)CC[C@@H]12,inactive
5,C[C@@H](N)C1CCC(C(=O)Nc2ccncc2)CC1 (stereo not given in full),inactive
6,C=CCN1CCc2c(cc(O)c(O)c2Br)[C@@H](c2ccccc2)C1,inactive
7,CC(C)[C@H](NC(=O)OCc1ccccc1)C(=O)N[C@H](C=O)Cc1ccccc1,inactive
8,NS(=O)(=O)C#Cc1ccccc1,inactive
9,CCN(CC)CC#CCOC(=O)C(O)(c1ccccc1)C1CCCCC1 (stereo not given),inactive
10,O=[N+]([O-])c1ccc(CNc2nc(NCc3cccc(C(F)(F)F)c3)nc3nc[nH]c23)cc1,inactive
11,CNC(=O)[C@H]1O[C@@H](n2cnc3c(NCc4cccc(I)c4)ncnc32)[C@H](O)C1O (stereo not given in full),0.944 µM (active)
12,O=C(CCSCc1ccco1)NNC(=O)N1Cc2ccccc2Oc2ccc(Cl)cc21,inactive
13,COc1cccc(OC)c1OCCNCC1COc2ccccc2O1 (stereo not given),inactive
14,CCCc1c(-c2ccc(O)cc2)nn(-c2ccc(O)cc2)c1-c1ccc(O)cc1,inactive
15,CCOC(=O)N1CCN(/[N+]([O-])=N/Oc2ccc([N+](=O)[O-])cc2[N+](=O)[O-])CC1,inactive
16,COc1cccc(OC)c1OCCNCC1CSc2ccccc2O1 (stereo not given),inactive
17,NC(N)=NCc1cccc(I)c1,inactive
18,CCCCCCCC/C=C\CCCCCCCC(=O)NCCc1ccc(O)c(O)c1,inactive
19,Cc1ccccc1/C=C/C1=NCCN1,inactive
20,COC(=O)C1=C(C)NC(C)=C([N+](=O)[O-])C1c1ccccc1C(F)(F)F (stereo not given),inactive
21,Clc1ccc(N2CCN(Cc3cc4ccccn4n3)CC2)cc1,inactive
22,CCCCCCCCCCC(C)(C)C(=O)Nc1c(OC)cc(OC)cc1OC,inactive
23,O=c1oc(Cl)c(Cl)c2ccccc12,inactive
24,O=C(Nc1ccc2c(c1)CCN(Cc1ncn[nH]1)C2)c1ccccc1-c1ccc(C(F)(F)F)cc1,inactive
25,COc1ccccc1N1CCN(CCCCNC(=O)c2ccc3ccccc3c2)CC1,inactive
